Experimental data from PubChem BioAssay (NCATS).
Inconclusive results are not listed. Calls of active or inactive are those of the source.

Test: qHTS for identification of novel therapeutic agents for treatment of microphthalmiaassociated transcription factor (MiT) renal cell carcinoma (RCC) (AID 1963991)
Details: CellTiter-Glo, 48 h; for Potency: active = Z-AUC below -0.8 in all three lines; for z-score: stronger effect = lower value
Excerpt: PI: Marston Linehan Ph.D.
Urologic Oncology Branch, Center for Cancer Research (CCR)
National Cancer Institute (NCI), National Institute of Health (NIH), Bethesda, Maryland
MiT-Renal Cell Carcinoma (RCC) is characterized by genomic translocations involving microphthalmia-associated transcription factor (MiT) family members TFE3, TFEB, or MITF. MiT-RCC represents a specific subtype of sporadic RCC that is predominantly seen in young patients and can present with heterogeneous histological features making diagnosis challenging. Moreover, the disease biology of this aggressive cancer is poorly understood and there is no accepted standard of care therapy for patients with advanced disease. Tumor-derived cell lines have been established from human TFE3-RCC providing useful models for preclinical studies. TFE3-RCC tumor derived cell lines and their tissues of origin were characterized by IHC and gene expression analyses. An unbiased high-throughput drug screen was performed to identify novel therapeutic agents for treatment of MiT-RCC. Potential therapeutic candidates were validated in in vitro and in vivo preclinical studies. Mechanistic assays were conducted to confirm the on-target effects of drugs. The results of a high-throughput small molecule drug screen utilizing three TFE3-RCC tumor-derived cell lines identified five classes of agents with potential pharmacological efficacy, including inhibitors of phosphoinositide-3-kinase (PI3K) and mechanistic target of rapamycin (mTOR), and several additional agents, including the transcription inhibitor Mithramycin A. Upregulation of the cell surface marker GPNMB, a specific MiT transcriptional target, was confirmed in TFE3-RCC and evaluated as a therapeutic target using the GPNMB-targeted antibody-drug conjugate CDX-011. […] The results of the high-throughput drug screen and validation studies in TFE3-RCC tumor-derived cell lines have provided in vitro and in vivo preclinical data supporting the efficacy of the PI3K/mTOR inhibitor.
SEQUENCE No. (e.g., 1, 2, 3, etc.); […] (e.g., Cells, Incubation, Reagent, etc.); VALUE; DESCRIPTION.
1; Cells; 3 uL; white, solid-bottom Grenier assay plate.
2; Compounds; 23 nL; Kalypsis pin-tool (Wako USA).
3; Incubation; 48 hr; 37 C, 5% CO2, 95% humidity.
4; Reagent; 3 uL; CellTiter-Glo reagent (Promega).
5; Incubation; 15 min; room temperature.
6; Detection; Luminescence; ViewLux plate reader (PerkinElmer).
NOTES (numbers refer to Sequence numbers above)
1. Quantitative high-throughput screening (qHTS) of 1912 pharmacologically defined small molecule compounds was conducted on three TFE3-fusion cell lines bearing three different fusion partners (UOK109, UOK124, UOK145). Briefly, 500 cells in complete growth media were plated into white, solid-bottom, 1536-well tissue culture treated plates (Grenier Cat. 789173-F) using a Multidrop Combi cassette dispenser.
2. Twenty-three nanoliter of 1912 pharmacologically defined small molecule compounds of the NCATS Mechanism Interrogation PlatE (MIPE) version 4.0 were added to each assay plate using a Pintool Dispenser (Wako) equipped with 1536 pin head.
3. Plates were covered with stainless steel gasketed lids and incubated for 48 hours at standard cell culture conditions.
4. Viability was assessed by adding 3uL of CellTiter-Glo detection reagent (Promega).
5. Plates were covered with gasket lids and incubated for 15 minutes at room temperature.
6. Luminescence was measured on a ViewLux plate reader (PerkinElmer). Post-screen data processing used DMSO controls as 100% viability and empty wells as 0% viability and dose response curve fitting was done for all 11 concentrations for each compound.

[1] = TFE3-RCC UOK109 viability, measured here: UOK109 Z-AUC
[2] = TFE3-RCC viability, measured here: UOK124 Z-AUC
[3] = TFE3-RCC viability, measured here: UOK145 Z-AUC
Potency means the concentration at half of the fitted maximal effect.

Compound	Potency (TFE3-RCC UOK109 viability)	z-score [1]	z-score [2]	z-score [3]
Cc1ccc(C(=O)N(CCCN)[C@@H](c2nc3cc(Cl)ccc3c(=O)n2Cc2ccccc2)C(C)C)cc1	0.00166 µM (active)	-2.23	-1.53	-1.7
O=C1NC(=O)C(c2cnc3ccccn23)=C1c1cn2c3c(cccc13)CN(C(=O)N1CCOCC1)CC2	4.18 µM (active)	-1.6	-1.78	-1.46
COc1ccc(-c2ccc3ncc4c(c3c2)n(-c2ccc(N3CCNCC3)c(C(F)(F)F)c2)c(=O)n4C)cn1	1.48 µM (active)	-2.72	-3.95	-3.85
FC(F)(F)c1ccc(C=Cc2nc(COc3ccc(CCCCn4ccnn4)cc3)co2)cc1	0.00296 µM (active)	-2.19	-1.14	-1.58
NCC1CCC(C(=O)O)CC1 (stereo not drawn)		0.68	0.972	0.669
CC(C)c1onc(-c2c(Cl)cccc2Cl)c1COc1ccc(C=Cc2cccc(C(=O)O)c2)c(Cl)c1		0.965	0.847	0.507
C[C@H]1COC2=C1C(=O)C(=O)c1c2ccc2c1CCCC2(C)C		-0.0604	-0.0946	-0.271
Cc1cc2nc3c(=O)[nH]c(=O)nc-3n(CC(O)C(O)C(O)CO)c2cc1C (stereo not drawn)		1.42	0.421	0.538
CN[C@@H]1[C@@H](O)[C@@H](O[C@@H]2[C@@H](O)[C@H](O[C@H]3O[C@H](CN)[C@@H](O)[C@H](O)[C@@H]3O)[C@@H](N)C[C@@H]2NC(=O)[C@@H](O)CN)OC[C@]1(C)O		2.18	0.621	0.614
N#Cc1c(N(CC(=O)O)CC(=O)O)sc(C(=O)O)c1CC(=O)O		0.286	0.354	0.00458
CNc1nc(Nc2ccc(C(=O)N3CCOCC3)cc2OC)ncc1Cl		0.622	-0.0223	0.626
CC[C@H](C)C(=O)O[C@H]1C[C@H](O)C=C2C=C[C@H](C)[C@H](CC[C@@H](O)C[C@@H](O)CC(=O)O)[C@H]21		0.594	0.809	0.248
O=C(NCCCCN1CCOCC1)c1cc2ccccc2o1		0.969	0.64	0.273
